Columns and labels:
[1] = biological target: T1, Inhibitor of nuclear factor kappa-B kinase subunit epsilon (Homo sapiens) (UniProt Q14164); conditions: at 1 µM;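 also: reported values are averaged percent inhibition figures against human IKKε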
T1 sequence (whole entry): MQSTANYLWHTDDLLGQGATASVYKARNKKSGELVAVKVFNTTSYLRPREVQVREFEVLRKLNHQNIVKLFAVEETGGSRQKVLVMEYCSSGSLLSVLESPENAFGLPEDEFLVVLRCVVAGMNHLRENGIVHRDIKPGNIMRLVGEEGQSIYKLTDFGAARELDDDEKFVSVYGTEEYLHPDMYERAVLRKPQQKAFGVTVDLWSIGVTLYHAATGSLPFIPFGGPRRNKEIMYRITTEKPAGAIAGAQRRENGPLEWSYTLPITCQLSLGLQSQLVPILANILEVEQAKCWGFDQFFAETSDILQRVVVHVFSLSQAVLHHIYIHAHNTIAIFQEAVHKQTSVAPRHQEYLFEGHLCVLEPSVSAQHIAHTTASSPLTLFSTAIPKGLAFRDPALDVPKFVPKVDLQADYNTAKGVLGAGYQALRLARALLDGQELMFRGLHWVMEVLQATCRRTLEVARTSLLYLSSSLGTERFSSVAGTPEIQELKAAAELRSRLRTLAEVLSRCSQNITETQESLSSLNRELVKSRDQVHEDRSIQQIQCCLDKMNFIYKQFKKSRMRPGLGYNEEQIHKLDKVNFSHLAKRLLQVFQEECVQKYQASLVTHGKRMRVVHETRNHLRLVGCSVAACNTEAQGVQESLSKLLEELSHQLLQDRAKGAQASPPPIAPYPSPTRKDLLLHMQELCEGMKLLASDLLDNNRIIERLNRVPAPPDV

[2] = biological target: T2, Serine/threonine-protein kinase Nek1 (Homo sapiens) (UniProt Q96PY6); conditions: at 0.1 µM
T2 sequence (whole entry): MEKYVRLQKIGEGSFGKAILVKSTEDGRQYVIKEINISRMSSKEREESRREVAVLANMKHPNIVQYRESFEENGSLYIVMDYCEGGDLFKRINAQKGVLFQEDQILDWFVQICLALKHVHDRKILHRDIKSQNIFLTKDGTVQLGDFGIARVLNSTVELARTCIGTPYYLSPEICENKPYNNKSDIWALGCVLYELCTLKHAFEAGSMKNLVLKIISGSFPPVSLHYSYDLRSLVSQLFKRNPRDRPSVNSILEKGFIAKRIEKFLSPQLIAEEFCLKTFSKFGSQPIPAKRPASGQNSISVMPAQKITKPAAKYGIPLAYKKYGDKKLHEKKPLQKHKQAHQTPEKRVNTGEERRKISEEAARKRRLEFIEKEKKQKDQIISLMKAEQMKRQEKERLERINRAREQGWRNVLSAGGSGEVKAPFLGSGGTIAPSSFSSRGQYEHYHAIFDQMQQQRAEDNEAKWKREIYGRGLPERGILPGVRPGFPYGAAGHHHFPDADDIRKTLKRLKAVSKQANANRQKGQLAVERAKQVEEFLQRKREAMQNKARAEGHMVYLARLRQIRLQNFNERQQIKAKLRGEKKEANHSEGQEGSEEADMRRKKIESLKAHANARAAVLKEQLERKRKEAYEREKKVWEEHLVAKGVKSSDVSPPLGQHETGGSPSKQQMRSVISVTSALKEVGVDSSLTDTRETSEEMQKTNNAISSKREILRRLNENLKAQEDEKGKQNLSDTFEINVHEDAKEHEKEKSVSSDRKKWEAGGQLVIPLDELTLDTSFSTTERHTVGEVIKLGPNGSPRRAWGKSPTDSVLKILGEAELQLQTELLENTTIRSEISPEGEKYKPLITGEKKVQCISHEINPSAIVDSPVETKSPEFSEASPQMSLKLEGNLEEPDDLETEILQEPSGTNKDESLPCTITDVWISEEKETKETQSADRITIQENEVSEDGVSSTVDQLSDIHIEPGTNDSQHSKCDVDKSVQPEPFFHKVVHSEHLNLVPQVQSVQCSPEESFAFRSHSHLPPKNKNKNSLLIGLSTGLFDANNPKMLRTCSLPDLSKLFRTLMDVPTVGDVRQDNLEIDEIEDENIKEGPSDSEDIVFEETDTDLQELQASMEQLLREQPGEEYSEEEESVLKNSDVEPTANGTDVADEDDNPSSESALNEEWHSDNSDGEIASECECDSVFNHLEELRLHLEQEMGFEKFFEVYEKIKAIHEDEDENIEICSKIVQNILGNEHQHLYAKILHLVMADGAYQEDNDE

[3] = biological target: T2, Serine/threonine-protein kinase Nek1 (Homo sapiens); conditions: at 1 µM
[4] = biological target: T3, Serine/threonine-protein kinase Nek2 (Homo sapiens) (UniProt P51955); conditions: at 0.1 µM
T3 sequence (whole entry): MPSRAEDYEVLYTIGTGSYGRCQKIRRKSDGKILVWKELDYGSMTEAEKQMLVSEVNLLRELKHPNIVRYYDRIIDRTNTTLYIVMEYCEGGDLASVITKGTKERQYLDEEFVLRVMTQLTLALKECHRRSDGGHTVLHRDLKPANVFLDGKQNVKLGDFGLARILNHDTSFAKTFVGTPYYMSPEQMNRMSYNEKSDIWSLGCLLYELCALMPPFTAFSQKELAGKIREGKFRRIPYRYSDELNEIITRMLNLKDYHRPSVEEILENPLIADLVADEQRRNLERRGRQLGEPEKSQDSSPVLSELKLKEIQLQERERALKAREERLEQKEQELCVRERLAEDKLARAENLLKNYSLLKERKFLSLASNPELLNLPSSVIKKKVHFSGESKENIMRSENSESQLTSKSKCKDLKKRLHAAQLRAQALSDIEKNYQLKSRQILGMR

[5] = biological target: T3, Serine/threonine-protein kinase Nek2 (Homo sapiens); conditions: at 1 µM
[6] = biological target: Serine/threonine-protein kinase Nek6 (Homo sapiens) (UniProt Q9HC98); conditions: at 0.1 µM
Serine/threonine-protein kinase Nek6 (Homo sapiens), sequence (Q9HC98 whole entry): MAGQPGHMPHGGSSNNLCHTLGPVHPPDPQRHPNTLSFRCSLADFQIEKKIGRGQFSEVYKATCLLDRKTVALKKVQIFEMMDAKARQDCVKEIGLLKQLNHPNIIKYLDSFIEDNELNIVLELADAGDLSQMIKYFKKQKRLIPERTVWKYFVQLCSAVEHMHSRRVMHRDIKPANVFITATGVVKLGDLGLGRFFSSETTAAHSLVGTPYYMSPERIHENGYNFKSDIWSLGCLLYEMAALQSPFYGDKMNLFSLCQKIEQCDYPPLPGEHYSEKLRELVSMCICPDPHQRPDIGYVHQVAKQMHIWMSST

[7] = biological target: Serine/threonine-protein kinase Nek6 (Homo sapiens) (UniProt Q9HC98); conditions: at 1 µM
[8] = biological target: Serine/threonine-protein kinase Nek7 (Homo sapiens) (UniProt Q8TDX7); conditions: at 0.1 µM
Serine/threonine-protein kinase Nek7 (Homo sapiens), sequence (Q8TDX7 whole entry, looked up): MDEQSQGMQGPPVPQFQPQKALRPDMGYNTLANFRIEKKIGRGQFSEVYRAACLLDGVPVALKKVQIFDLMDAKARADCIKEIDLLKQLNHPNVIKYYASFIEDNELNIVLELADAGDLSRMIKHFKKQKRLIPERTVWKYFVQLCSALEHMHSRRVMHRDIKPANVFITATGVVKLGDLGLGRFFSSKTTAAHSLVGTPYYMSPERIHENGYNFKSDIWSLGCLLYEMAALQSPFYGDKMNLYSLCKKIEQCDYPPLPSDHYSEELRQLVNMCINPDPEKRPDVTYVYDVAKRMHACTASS

[9] = biological target: Serine/threonine-protein kinase Nek7 (Homo sapiens) (UniProt Q8TDX7); conditions: at 1 µM
[10] = biological target: T4, Serine/threonine-protein kinase Nek9 (Homo sapiens) (UniProt Q8TD19); conditions: at 0.1 µM
T4 sequence (whole entry): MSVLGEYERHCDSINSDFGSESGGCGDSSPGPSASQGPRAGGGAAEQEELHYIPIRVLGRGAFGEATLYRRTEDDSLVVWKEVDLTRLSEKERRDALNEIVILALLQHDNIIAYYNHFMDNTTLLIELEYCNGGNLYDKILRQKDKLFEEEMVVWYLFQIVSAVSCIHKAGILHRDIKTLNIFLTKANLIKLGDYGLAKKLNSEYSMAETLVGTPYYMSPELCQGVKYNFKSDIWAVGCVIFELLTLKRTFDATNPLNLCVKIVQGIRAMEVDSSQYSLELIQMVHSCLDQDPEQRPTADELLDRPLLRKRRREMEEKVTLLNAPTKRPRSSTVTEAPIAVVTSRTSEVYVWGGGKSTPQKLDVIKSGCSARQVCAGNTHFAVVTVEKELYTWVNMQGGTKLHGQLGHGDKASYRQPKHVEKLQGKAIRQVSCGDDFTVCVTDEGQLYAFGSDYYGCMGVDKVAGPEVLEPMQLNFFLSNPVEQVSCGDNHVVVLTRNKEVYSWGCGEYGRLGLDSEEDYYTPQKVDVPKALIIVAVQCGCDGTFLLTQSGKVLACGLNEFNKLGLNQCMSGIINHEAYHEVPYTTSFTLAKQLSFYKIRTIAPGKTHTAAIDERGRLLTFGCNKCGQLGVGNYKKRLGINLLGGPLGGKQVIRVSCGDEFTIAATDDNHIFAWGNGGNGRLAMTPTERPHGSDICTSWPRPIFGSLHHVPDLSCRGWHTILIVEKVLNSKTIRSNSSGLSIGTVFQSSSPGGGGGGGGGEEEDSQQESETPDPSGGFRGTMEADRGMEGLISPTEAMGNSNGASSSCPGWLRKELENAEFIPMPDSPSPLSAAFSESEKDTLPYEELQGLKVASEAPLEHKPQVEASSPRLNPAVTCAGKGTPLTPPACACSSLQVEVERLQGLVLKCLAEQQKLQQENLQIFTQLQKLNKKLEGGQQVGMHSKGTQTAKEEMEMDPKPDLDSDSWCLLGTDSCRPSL

[11] = biological target: T4, Serine/threonine-protein kinase Nek9 (Homo sapiens); conditions: at 1 µM
[12] = biological target: Serine/threonine-protein kinase PLK1 (Homo sapiens) (UniProt P53350); conditions: at 0.1 µM
Serine/threonine-protein kinase PLK1 (Homo sapiens), sequence (P53350 whole entry): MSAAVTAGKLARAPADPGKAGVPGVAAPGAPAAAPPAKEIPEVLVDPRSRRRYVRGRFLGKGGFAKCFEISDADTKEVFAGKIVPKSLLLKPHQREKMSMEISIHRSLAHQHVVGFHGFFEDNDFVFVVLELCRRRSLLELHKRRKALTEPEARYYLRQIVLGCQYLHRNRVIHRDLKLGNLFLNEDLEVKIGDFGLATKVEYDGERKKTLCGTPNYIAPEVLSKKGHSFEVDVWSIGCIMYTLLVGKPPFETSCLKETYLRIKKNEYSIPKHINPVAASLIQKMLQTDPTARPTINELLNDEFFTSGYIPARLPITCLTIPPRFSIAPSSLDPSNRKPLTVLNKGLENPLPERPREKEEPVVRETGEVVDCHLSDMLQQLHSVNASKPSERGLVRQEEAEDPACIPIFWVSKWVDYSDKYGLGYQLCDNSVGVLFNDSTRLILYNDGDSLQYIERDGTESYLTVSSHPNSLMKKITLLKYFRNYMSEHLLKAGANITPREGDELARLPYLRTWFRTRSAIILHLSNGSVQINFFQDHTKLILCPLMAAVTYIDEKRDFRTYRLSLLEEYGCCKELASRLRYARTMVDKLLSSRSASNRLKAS

[13] = biological target: Serine/threonine-protein kinase PLK1 (Homo sapiens) (UniProt P53350); conditions: at 1 µM
[14] = biological target: T5, Dual specificity protein kinase TTK (Homo sapiens) (UniProt P33981); conditions: at 0.1 µM
T5 sequence (whole entry): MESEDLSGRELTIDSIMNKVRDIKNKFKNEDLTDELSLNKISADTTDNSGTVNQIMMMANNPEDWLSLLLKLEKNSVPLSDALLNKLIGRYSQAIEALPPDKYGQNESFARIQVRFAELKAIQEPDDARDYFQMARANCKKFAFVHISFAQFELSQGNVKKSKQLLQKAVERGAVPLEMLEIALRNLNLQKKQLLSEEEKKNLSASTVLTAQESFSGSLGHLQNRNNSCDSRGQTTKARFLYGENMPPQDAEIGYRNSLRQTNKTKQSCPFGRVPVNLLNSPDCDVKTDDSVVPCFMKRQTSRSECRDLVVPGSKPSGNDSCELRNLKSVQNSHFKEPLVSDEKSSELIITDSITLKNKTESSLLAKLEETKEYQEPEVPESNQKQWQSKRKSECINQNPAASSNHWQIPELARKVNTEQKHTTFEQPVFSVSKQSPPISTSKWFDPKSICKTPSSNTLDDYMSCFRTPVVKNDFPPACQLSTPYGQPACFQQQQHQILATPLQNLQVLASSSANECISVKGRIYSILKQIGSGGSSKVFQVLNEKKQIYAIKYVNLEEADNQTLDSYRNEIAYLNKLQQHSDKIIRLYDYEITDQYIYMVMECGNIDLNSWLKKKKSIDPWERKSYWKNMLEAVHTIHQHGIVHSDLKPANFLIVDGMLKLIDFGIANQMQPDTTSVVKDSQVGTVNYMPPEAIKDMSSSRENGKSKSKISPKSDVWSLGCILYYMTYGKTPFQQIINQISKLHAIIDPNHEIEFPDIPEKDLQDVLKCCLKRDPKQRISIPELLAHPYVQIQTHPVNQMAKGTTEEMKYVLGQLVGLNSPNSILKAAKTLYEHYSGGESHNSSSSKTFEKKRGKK

[15] = system: T6, Receptor-type tyrosine-protein kinase FLT3 (Homo sapiens), P36888 [D835Y]; conditions: at 1 µM
T6 sequence (whole entry): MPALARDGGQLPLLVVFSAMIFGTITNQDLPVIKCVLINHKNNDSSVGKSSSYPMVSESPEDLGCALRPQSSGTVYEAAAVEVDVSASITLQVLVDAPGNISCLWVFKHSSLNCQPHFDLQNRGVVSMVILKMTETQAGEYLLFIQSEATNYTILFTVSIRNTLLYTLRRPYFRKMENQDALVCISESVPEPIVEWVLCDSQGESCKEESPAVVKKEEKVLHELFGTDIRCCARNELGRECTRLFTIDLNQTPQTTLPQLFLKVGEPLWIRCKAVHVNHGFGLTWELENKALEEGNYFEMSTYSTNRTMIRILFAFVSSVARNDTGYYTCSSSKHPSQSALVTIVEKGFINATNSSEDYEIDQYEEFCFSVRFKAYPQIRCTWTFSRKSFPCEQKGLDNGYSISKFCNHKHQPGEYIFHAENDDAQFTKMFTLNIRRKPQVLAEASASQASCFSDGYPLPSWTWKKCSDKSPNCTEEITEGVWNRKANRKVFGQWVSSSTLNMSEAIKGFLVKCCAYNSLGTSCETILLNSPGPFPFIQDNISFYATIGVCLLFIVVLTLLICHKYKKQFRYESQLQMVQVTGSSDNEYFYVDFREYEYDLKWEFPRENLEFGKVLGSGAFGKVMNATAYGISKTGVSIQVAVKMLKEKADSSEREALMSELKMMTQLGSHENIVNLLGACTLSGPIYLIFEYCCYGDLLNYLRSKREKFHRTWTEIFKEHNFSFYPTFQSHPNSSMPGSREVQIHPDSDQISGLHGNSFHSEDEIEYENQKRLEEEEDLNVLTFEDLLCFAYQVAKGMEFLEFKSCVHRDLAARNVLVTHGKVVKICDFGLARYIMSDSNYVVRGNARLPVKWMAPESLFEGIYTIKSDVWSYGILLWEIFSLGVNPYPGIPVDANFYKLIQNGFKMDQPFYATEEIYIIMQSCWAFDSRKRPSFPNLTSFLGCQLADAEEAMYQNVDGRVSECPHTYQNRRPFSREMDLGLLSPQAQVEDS

[16] = biological target: Vascular endothelial growth factor receptor 3 (Homo sapiens) (UniProt P35916); conditions: at 0.1 µM
Vascular endothelial growth factor receptor 3 (Homo sapiens), sequence (P35916 whole entry): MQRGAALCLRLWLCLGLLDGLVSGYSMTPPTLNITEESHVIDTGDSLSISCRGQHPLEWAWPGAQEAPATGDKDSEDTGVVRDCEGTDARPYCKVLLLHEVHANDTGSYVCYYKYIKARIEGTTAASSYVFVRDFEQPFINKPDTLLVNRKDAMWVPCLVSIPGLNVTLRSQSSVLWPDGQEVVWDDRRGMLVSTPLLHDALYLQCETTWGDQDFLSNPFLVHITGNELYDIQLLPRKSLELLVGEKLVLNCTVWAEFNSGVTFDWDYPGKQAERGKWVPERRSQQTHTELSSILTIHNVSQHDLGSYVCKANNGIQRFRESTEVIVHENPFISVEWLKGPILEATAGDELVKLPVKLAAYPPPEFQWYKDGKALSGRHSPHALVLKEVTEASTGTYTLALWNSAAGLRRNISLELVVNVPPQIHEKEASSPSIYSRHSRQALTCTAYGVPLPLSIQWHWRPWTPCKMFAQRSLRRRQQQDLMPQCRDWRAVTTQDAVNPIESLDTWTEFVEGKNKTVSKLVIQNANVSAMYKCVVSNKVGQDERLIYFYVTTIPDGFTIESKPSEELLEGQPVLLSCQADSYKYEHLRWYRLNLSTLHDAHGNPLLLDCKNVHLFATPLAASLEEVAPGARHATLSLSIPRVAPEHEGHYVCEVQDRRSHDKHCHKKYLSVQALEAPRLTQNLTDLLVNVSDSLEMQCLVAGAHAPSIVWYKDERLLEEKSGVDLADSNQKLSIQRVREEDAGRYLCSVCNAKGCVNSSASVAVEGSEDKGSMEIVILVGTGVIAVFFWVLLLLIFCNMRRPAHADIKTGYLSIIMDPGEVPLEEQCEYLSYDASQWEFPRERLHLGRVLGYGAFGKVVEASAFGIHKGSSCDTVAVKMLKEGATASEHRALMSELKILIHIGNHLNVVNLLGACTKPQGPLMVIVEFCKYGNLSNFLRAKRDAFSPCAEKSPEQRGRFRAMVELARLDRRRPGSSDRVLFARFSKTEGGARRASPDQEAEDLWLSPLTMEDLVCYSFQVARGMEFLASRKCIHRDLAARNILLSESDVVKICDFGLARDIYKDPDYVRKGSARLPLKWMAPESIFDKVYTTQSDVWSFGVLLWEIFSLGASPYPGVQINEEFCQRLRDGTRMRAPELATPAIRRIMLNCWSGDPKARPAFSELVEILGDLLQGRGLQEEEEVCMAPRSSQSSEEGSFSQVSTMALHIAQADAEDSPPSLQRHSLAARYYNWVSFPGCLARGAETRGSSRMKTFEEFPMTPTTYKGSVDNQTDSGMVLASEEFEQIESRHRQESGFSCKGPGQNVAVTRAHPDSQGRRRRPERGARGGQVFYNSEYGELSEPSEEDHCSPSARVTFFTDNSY

[17] = biological target: Vascular endothelial growth factor receptor 3 (Homo sapiens) (UniProt P35916); conditions: at 1 µM
[18] = biological target: Macrophage colony-stimulating factor 1 receptor (Homo sapiens) (UniProt P07333); conditions: at 0.1 µM
Macrophage colony-stimulating factor 1 receptor (Homo sapiens), sequence (P07333 whole entry): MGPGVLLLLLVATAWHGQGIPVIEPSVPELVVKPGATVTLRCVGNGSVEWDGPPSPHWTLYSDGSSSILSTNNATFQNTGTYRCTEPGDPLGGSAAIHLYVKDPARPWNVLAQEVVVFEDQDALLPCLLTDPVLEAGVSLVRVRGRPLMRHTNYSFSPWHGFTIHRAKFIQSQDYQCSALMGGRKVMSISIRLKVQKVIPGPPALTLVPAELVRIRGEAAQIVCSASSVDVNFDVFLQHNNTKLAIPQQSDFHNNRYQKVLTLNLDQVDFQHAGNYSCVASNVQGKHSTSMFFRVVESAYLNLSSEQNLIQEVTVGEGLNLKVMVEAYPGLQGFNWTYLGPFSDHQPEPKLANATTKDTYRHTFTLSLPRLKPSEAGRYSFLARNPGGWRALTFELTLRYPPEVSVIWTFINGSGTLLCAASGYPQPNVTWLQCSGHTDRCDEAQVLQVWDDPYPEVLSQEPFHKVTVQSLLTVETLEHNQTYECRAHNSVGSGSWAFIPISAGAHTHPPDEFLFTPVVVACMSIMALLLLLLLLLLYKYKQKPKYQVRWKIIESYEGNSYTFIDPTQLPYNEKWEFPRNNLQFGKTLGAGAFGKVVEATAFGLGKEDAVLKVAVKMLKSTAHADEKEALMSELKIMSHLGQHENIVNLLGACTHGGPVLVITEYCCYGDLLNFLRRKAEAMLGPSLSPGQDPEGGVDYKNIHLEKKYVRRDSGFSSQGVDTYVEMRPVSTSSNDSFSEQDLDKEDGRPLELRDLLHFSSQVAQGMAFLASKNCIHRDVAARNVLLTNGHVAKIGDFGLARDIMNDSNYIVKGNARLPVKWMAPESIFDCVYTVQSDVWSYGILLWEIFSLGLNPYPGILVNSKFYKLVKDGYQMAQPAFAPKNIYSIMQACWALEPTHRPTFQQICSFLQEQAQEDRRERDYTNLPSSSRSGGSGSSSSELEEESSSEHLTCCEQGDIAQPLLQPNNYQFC

[19] = biological target: Macrophage colony-stimulating factor 1 receptor (Homo sapiens) (UniProt P07333); conditions: at 1 µM
[20] = biological target: Tyrosine-protein kinase Fyn (Homo sapiens) (UniProt P06241); conditions: at 0.1 µM
Tyrosine-protein kinase Fyn (Homo sapiens), sequence (P06241 2-537 limits assumed): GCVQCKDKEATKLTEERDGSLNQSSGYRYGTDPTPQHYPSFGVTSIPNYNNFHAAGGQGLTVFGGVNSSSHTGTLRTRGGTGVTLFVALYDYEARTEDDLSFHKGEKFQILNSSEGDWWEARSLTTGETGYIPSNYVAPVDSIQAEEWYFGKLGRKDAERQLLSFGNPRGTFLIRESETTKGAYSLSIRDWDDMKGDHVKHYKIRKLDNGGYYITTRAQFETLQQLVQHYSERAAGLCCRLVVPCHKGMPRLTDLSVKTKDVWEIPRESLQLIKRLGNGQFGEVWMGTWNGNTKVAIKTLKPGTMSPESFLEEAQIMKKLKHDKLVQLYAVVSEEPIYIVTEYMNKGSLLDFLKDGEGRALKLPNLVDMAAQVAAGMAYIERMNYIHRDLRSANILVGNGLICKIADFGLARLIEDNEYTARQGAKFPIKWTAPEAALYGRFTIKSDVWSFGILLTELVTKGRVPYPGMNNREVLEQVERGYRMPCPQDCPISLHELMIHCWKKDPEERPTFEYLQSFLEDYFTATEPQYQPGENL

Row | SMILES | inhibition [1] [%] | inhibition [2] [%] | inhibition [3] [%] | inhibition [4] [%] | inhibition [5] [%] | inhibition [6] [%] | inhibition [7] [%] | inhibition [8] [%] | inhibition [9] [%] | inhibition [10] [%] | inhibition [11] [%] | inhibition [12] [%] | inhibition [13] [%] | inhibition [14] [%] | inhibition [15] [%] | inhibition [16] [%] | inhibition [17] [%] | inhibition [18] [%] | inhibition [19] [%] | inhibition [20] [%]
1 | COc1cc(C=NNc2ncnc3c2cnn3Cc2ccccc2)ccc1O | -4.1 | -1.23 | -0.61 | -5.42 | -5.26 | -0.58 | -3.89 | -6.27 | -2.54 | 3.47 | -0.84 | -3.5 | -2.85 | -6.4 | 2.91 | 0.12 | 0.41 | 14.5 | 58.7 | 6.12
2 | Nc1nonc1-c1nc2cnccc2n1C1CCCCC1 | 16.2 | -1.33 | 0.56 | -2.06 | -7.26 | 0.47 | -0.88 | 0.07 | -0.97 | -5.44 | -2.86 | -2.48 | -0.5 | -1.57 | 19.7 | 4.11 | 16.7 | 27.4 | 76.3 | 2.06
3 | NS(=O)(=O)c1ccc(N/C=C2\C(=O)Nc3ccc4ncsc4c32)cc1 | 41.9 | 2.04 | 3.28 | 6.71 | 8.52 | 1.42 | 4.37 | 1.21 | 7.53 | 5.84 | 22.4 | 4.2 | 4.96 | 40.1 | 81.1 | 38.2 | 93.1 | 29.5 | 58.6 | 2.85
